# Reference: PubChem BioAssay (NCATS)
# Results filed as inconclusive are left out. Entries that show only a call come without a potency. A number with no mark means an inactive call. The source made the active and inactive calls. The call rests on the fitted dose curve; in most records, active means well fitted curve in the direction sought with a large enough effect; inconclusive means small, poorly fitted or top-dose-only effect, or another doubt; inactive means no such curve, though single readings can be large; an effect the other way counts as inactive or inconclusive.
# How the values were obtained:
# [1] = system: Zika virus NS2B-NS3 protease; assay: Primary screen GU AMC qHTS for Zika virus inhibitors (AID 1347154); settings: Zika NS2B-NS3 unlinked protease, AMC fluorogenic substrate; series mostly up to 54.1 µM; further: nearly all actives have a fitted effect of over 70% in size
# Outline: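 Unlinked Zika NS2B hydrophilic domain/NS3 protease domain noncovalent complex (25 nM final) in 10 mM Tris-HCl pH 8.0, 0.01% Tween 20, with AMC peptide substrate. Fluorescence (ex 340, em 450 nm) change over 15 min, room temperature; percent inhibition fitted to 4-parameter Hill equation.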
# [2] = system: Zika virus NS2B-NS3 protease (unlinked complex); assay: Primary screen GU Rhodamine qHTS for Zika virus inhibitors: Unlinked NS2B-NS3 protease assay (AID 1347159); settings: Recombinant ZIKV NS2B-NS3 protease, Rhodamine110 substrate fluorescence; series mostly up to 107 µM; further: nearly all actives have a fitted effect of over 60% in size
# Outline: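 Buffer 10 mM Tris-HCl pH 8.0, 0.01% Tween 20. Unlinked protease 25 nM; compound preincubation 15 min, RT, protected from light. Substrate Rhod110, 1.5 microM; ~15% conversion in 15 min.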
# [3] = system: Zika virus NS2B-NS3 protease (linked construct); assay: Primary screen NINDS Rhodamine qHTS for Zika virus inhibitors (AID 1347160); settings: purified NS2B-NS3 protease, Rhodamine110 substrate fluorescence; series mostly up to 57.1 µM; further: nearly all actives have a fitted effect of over 55% in size
# Outline: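 Aprotinin served as in-plate control. Conditions: 25 nM linked NS2B-NS3, pH 8.0 Tris buffer, titrated compounds, 15 min preincubation and 15 min reaction with 1.5 microM Rhod110 substrate at room temperature.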
compound,measurement,setting,value
O=C(O)CCCC[C@@H]1SC[C@@H]2NC(=O)N[C@@H]21,Potency,[1],inactive
Clc1ccc2c(c1)Nc1ccccc1S2,Potency,[1],inactive
CN1C(CSCC(F)(F)F)Nc2cc(Cl)c(S(N)(=O)=O)cc2S1(=O)=O (centres undefined),Potency,[1],inactive
O=C(OCCN1CCOCC1)c1cccnc1Nc1cccc(C(F)(F)F)c1,Potency,[1],inactive
CCO[C@H](Cc1ccc(OCCc2ccc(OS(C)(=O)=O)cc2)cc1)C(=O)O,Potency,[1],inactive
CCCCN(CCCC)C(C(N)=O)c1ccc(OC)cc1 (centres undefined),Potency,[1],inactive
Cc1onc(-c2ccccc2)c1C(=O)Cl,Potency,[1],inactive
CC(CCc1ccc2c(c1)OCO2)NN (centres undefined),Potency,[1],inactive
N#CSCC(=O)O,Potency,[1],inactive
COC(=O)c1cc(S(N)(=O)=O)ccc1OC,Potency,[1],inactive
CC(C)(C)c1cc(C=O)cc(C(C)(C)C)c1O,Potency,[1],inactive
CCCCC(O)/C=C(C)/C=C/C=C/C(=O)N1CCCC1=O (centres undefined),Potency,[1],inactive
CC1(C)S[C@@H]2[C@H](NC(=O)C(c3ccccc3)S(=O)(=O)O)C(=O)N2[C@H]1C(=O)O (some centres undefined),Potency,[1],inactive
CC(=O)O[C@@H]1CC2C3CCc4cc(OC(=O)c5ccccc5)ccc4C3CCC2(C)[C@H]1OC(C)=O (some centres undefined),Potency,[1],inactive
CCCC(=O)Nc1ccc(O)c(C(C)=O)c1,Potency,[1],inactive
O=C1NCCN1CCN1CCC(c2cn(-c3ccc(F)cc3)c3ccc(Cl)cc23)CC1,Potency,[1],inactive
CN1CCN(N)CC1,Potency,[1],inactive
O=C(O)c1ccccc1S,Potency,[1],inactive
COC(=O)/C=C\C(=O)OC,Potency,[1],inactive
O=[N+]([O-])c1cncn1CCN1CCOCC1,Potency,[1],inactive
CC(=O)N(CC(=O)N(C)C)c1ccccc1,Potency,[1],inactive
c1ccc(C(O[C@H]2CCCN(CCc3ccc4c(c3)OCO4)C2)c2ccccc2)cc1,Potency,[1],inactive
CC(=O)OC[C@H]1O[C@@H](OC(C)=O)[C@H](OC(C)=O)[C@@H]1OC(C)=O,Potency,[1],inactive
Cc1c(C)c2c(c(C)c1OC(=O)CCC(=O)OCCO)CC[C@@](C)(CCC[C@H](C)CCC[C@H](C)CCCC(C)C)O2,Potency,[1],inactive
CC(NN)c1ccccc1 (centres undefined),Potency,[1],inactive
CCCCCN(CCCOC)C(=O)C(CCC(=O)O)NC(=O)c1ccc(Cl)c(Cl)c1 (centres undefined),Potency,[1],inactive
C=C(C)C(=O)OCC(O)CO (centres undefined),Potency,[1],inactive
O=[N+]([O-])c1nccn1CO[C@@H](CO)[C@H](O)CO,Potency,[1],inactive
same,Potency,[2],inactive
same,outcome,[3],inactive
O=C(CCC1CCN(Cc2ccccc2)CC1)c1ccc2c(c1)NCCCC2,Potency,[1],inactive
same,Potency,[2],inactive
same,outcome,[3],inactive
CCC(C(=O)NC(=O)NC(C)=O)c1ccccc1 (centres undefined),Potency,[1],inactive
same,Potency,[2],inactive
same,outcome,[3],inactive
O=C1NC(c2ccccc2)(c2ccccc2)C(=O)N1COP(=O)(O)O,Potency,[1],inactive
CN1CCCN(C(c2ccccc2)c2ccc(Cl)cc2)CC1 (centres undefined),Potency,[1],inactive
O=C(O)CNC(=O)CNC(=O)CNC(=O)CSC(=O)c1ccccc1,Potency,[1],inactive
same,Potency,[2],inactive
same,outcome,[3],inactive
Cc1cc(C(C)(C)C)c(O)c(C(C)(C)C)c1,Potency,[1],inactive
OC[C@]1(O)OC[C@@H](O)[C@H](O)[C@@H]1O,Potency,[1],inactive
O=C1Nc2ccccc2C1(c1ccc(O)cc1)c1ccc(O)cc1,Potency,[1],inactive
O=c1[nH]c(=O)n([C@H]2O[C@H](CO)[C@@H](O)[C@@H]2O)cc1/C=C\Br,Potency,[1],inactive
O=C(CCCl)NCCc1ccccc1,Potency,[1],inactive
CC(C)(C)C1CCC(CC2=C(O)c3ccccc3C(=O)C2=O)CC1 (centres undefined),Potency,[1],inactive
CCN(CC)CC(=O)Nc1c(C)cccc1C(=O)OC,Potency,[1],inactive
Cc1ccc(C(=O)C(=O)O)cc1C,Potency,[1],inactive
O=C(OCC1(COC(=O)c2cccnc2)CCCC(COC(=O)c2cccnc2)(COC(=O)c2cccnc2)C1O)c1cccnc1,Potency,[1],inactive
COc1cc(C(=O)OC(COCCC(C)C)CN2CCOCC2)cc(OC)c1OC (centres undefined),Potency,[1],inactive
same,Potency,[2],inactive
same,outcome,[3],inactive
Cc1cccc(N(C)C(=S)Oc2ccc3c(c2)CCC3)c1,Potency,[1],inactive
same,Potency,[2],inactive
same,outcome,[3],inactive
CC(NCCC(c1ccccc1)c1ccccc1)c1ccccc1 (centres undefined),Potency,[1],inactive
CC(C(=O)O)c1ccc(/C=C2\CCCCC2=O)cc1 (centres undefined),Potency,[1],inactive
same,Potency,[2],inactive
same,outcome,[3],inactive
CCN(CC)C(=O)C1CN2CCc3cc(OC)c(OC)cc3C2CC1OC(C)=O (centres undefined),Potency,[1],inactive
CSCC[C@H](NC(=O)[C@H](Cc1c[nH]c2ccccc12)NC(=O)CCNC(=O)OC(C)(C)C)C(=O)N[C@@H](CC(=O)O)C(=O)N[C@@H](Cc1ccccc1)C(N)=O,Potency,[1],inactive
C=CCNc1nc(NCC=C)nc(N2CCN(C(c3ccc(F)cc3)c3ccc(F)cc3)CC2)n1,Potency,[1],inactive
NC(=O)NC1N=C([O][Al])NC1=O (centres undefined),Potency,[1],inactive
c1ccc2c(c1)CCc1ccccc1N2,Potency,[1],inactive
Cc1[nH]cnc1-c1ccc(Cl)cc1,Potency,[1],inactive
CC1CN(c2cc3c(cc2F)c(=O)c(C(=O)O)cn3-c2ccc(F)cc2F)CCN1 (centres undefined),"activity change, negative = inhibition",[1],-3.57% [at 4.99 µM]
same,Potency,[2],inactive
Cc1ncc([N+](=O)[O-])n1C,Potency,[1],inactive
CCOC(=O)C(=O)CCCCCCl,Potency,[1],inactive
Oc1cccc2[nH]ccc12,Potency,[1],inactive
CNC(=O)c1c(I)c(NC(C)=O)c(I)c(C(=O)O)c1I,Potency,[1],inactive
OCc1cccnc1,Potency,[1],inactive
CCN1CCN(c2cc(-c3ccc(F)cc3)c3c(n2)CCCCCC3)CC1,Potency,[1],inactive
same,Potency,[2],inactive
same,outcome,[3],inactive
CN(C)C(=O)CNC(=O)Cc1ccccc1,Potency,[1],inactive
same,Potency,[2],inactive
same,outcome,[3],inactive
